# NOMO-1 viab – STK33 inhibitor candidate reducing NOMO-1 cell viability; 37,000 compounds, 7.5% hits; NOMO-1 AML viability, CellTiter-Glo luminescence, 72 h; AID 2330; inhibition, % (test concentration not listed); in the data active = inhibition above about 80%; inconclusive = no clear call, values can overlap the other calls
# U2OS ROS induce – inducers of reactive oxygen species in cancer cells. U2OS ROS induction, H2DCF-DA fluorescence. ROS induction (% of piperlongumine), % at 10 µM. 46,000 compounds, 2% hits. AID 624156; in the data active = ROS induction above about 79%, passing the limit was not always enough; inconclusive = no clear call, values can overlap the other calls;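 note: 0% = DMSO vehicle median and 100% = reference compound median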
# Starred values were filed as active, the others as inactive; ? = inconclusive; / = no result given. This excerpt belongs to a sample that is enriched for hits.
SMILES,NOMO-1 viab,U2OS ROS induce
CC(C)NC(=O)N(C)C[C@@H]1Oc2ccc(NC(=O)C3CC3)cc2CC(=O)N([C@H](C)CO)C[C@H]1C,-9,7
Cc1ccc(S(=O)(=O)Nc2ccc3c(c2)C(=O)N([C@H](C)CO)C[C@H](C)[C@H](CN(C)Cc2ccc(C(=O)Nc4ccccc4N)cc2)O3)cc1,?,-3
C[C@@H]1CN([C@H](C)CO)C(=O)c2cccc(NC(=O)Nc3ccc(C(F)(F)F)cc3)c2O[C@@H]1CN(C)C(=O)Nc1ccccc1,105*,30
C[C@H]1CN([C@@H](C)CO)C(=O)Cc2cc(NC(=O)Nc3ccccc3)ccc2O[C@@H]1CN(C)Cc1ccc(Oc2ccccc2)cc1,58,21
COc1ccc(NC(=O)N(C)C[C@H]2Oc3c(NC(=O)c4nc5ccccc5s4)cccc3C(=O)N([C@H](C)CO)C[C@@H]2C)cc1,31,1
Cc1noc(C)c1NC(=O)Nc1ccc2c(c1)C(=O)N([C@H](C)CO)C[C@@H](C)[C@@H](CN(C)S(=O)(=O)c1ccc(F)cc1)O2,0,0
COc1ccc(O)c(/C=N/NC(=O)c2ccccc2O)c1,/,9
C[C@H](CO)N1C[C@H](C)[C@@H](CN(C)CC2CCCCC2)Oc2ccc(NC(=O)C3CCCCC3)cc2C1=O,12,2
NCCCN(Cc1ccco1)C1CCCC1,106*,8
COc1ccc(C(=O)Nc2ccc(C)cn2)cc1,/,-4
COc1cc(NC(=O)COc2cccc(C)c2C)ccc1-c1cc2ccccc2oc1=O,131*,31
C[C@H]1CN([C@@H](C)CO)C(=O)c2cccc(NC(=O)c3nc4ccccc4s3)c2O[C@@H]1CN(C)C(=O)Nc1ccc(F)cc1,11,-4
Cc1cc(C(=O)Nc2cccc3c2O[C@H](CN(C)Cc2ccc(C(=O)Nc4ccccc4N)cc2)[C@@H](C)CN([C@H](C)CO)C3=O)n(C)n1,63,130*
C[C@H](CO)N1C[C@H](C)[C@H](CN(C)Cc2ccc(Oc3ccccc3)cc2)Oc2ccc(NC(=O)Nc3ccccc3)cc2CC1=O,45,32
C[C@@H]1CN([C@@H](C)CO)C(=O)Cc2cc(NC(=O)Nc3ccccc3)ccc2O[C@@H]1CN(C)Cc1ccccc1,23,68
CC(=O)[C@H]1CCC2[C@@H]3CCC4=CC(=O)CC[C@]4(C)C3CC[C@@]21C (stereo partly drawn),61,14
COc1ccc(S(=O)(=O)Nc2cccc3c2O[C@@H](CN(C)Cc2ccc(Oc4ccccc4)cc2)[C@H](C)CN([C@@H](C)CO)C3=O)cc1,19,35
O=C(Nc1ccc(-c2nc3cc(NC(=O)C4CCCCC4)ccc3o2)cc1)C1CCCCC1,99*,47
O=c1[nH]nc(-c2ccccc2)c2ccccc12,13,-3
CC(=O)O[C@]1(C(C)=O)CCC2C3C[C@H](C)C4=CC(=O)CC[C@]4(C)C3CC[C@@]21C (stereo partly drawn),25,19
CC1CN(c2nc3ccccc3nc2SCC(=O)Nc2ccccc2)CC(C)O1 (stereo not drawn),88*,22
Cc1ccc(NC(=O)CSc2nnc(-c3ccccc3F)n2C)cc1[N+](=O)[O-],8,2
C[C@@H]1CN([C@H](C)CO)C(=O)c2cc(NC(=O)C3CCCCC3)ccc2O[C@H]1CN(C)Cc1ccc(Oc2ccccc2)cc1,76,9
C[C@H]1CN([C@@H](C)CO)C(=O)c2cc(NS(=O)(=O)c3ccc(F)cc3)ccc2O[C@H]1CN(C)S(C)(=O)=O,20,-4
O=C(C1=C[C@@H](c2ccc3c(c2)Cc2ccccc2-3)C[C@@H](OCc2ccc(CO)cc2)O1)N1CCN(Cc2ccc3c(c2)OCO3)CC1,/,29
SMILES,NOMO-1 viab,U2OS ROS induce
CCc1ccc(C2C(C(=O)OC)=CNC=C2C(=O)OC)cc1,/,3
C[C@@H]1CN([C@H](C)CO)C(=O)c2cccc(NC(=O)C3CCOCC3)c2O[C@H]1CN(C)Cc1ccc(C(=O)Nc2ccccc2N)cc1,19,1
CN(CC(=O)Nc1ccc(Br)cc1F)S(=O)(=O)c1ccc(F)cc1,-14,3
CC(C)NC(=O)Nc1ccc2c(c1)CC(=O)N([C@@H](C)CO)C[C@H](C)[C@H](CN(C)C(=O)Nc1ccc(F)cc1)O2,-6,111*
CSc1nnc2c(n1)OC(C)N(C(C)=O)c1ccccc1-2 (stereo not drawn),7,12
Oc1cc(O)cc(/C=C/c2ccc(O)c(O)c2)c1,113*,7
C[C@H]1CN([C@@H](C)CO)C(=O)Cc2cc(NS(=O)(=O)c3cccs3)ccc2O[C@H]1CN(C)Cc1ccccc1,1,2
COC(=O)c1c(C)oc2ccc(N(C(=O)c3ccncc3)S(=O)(=O)c3ccc(OC)cc3)cc12,111*,39
Cc1cc(Br)ccc1NC(=O)CSc1nnc(N)s1,-14,-9
C[C@@H]1CN([C@@H](C)CO)C(=O)c2cccc(NC(=O)c3ccc(-c4nccs4)cc3)c2O[C@H]1CN(C)Cc1ccccc1,88*,31
Cc1csc2sc(-c3ccnc(SCC(=O)NCc4ccccc4)n3)c(C)c12,113*,62
COc1ccc(S(=O)(=O)Nc2ccc3c(c2)CC(=O)N([C@@H](C)CO)C[C@H](C)[C@H](CN(C)Cc2ccc(C(=O)Nc4ccccc4N)cc2)O3)cc1,140*,-1
Cc1noc(C)c1S(=O)(=O)N(C)C[C@H]1OCCCC[C@@H](C)Oc2ccc(NC(=O)Nc3ccc4c(c3)OCO4)cc2C(=O)N([C@H](C)CO)C[C@@H]1C,36,68
COc1ccc(N2CCc3c(C)c(C#N)c4nc5ccccc5n4c32)cc1,114*,68
C[C@@H]1CN([C@H](C)CO)C(=O)Cc2cc(NC(=O)NC3CCCCC3)ccc2O[C@@H]1CN(C)Cc1ccc(C(=O)O)cc1,4,0
C[C@H]1CN([C@@H](C)CO)C(=O)c2cccc(NC(=O)Nc3ccc4c(c3)OCO4)c2O[C@@H]1CN(C)S(=O)(=O)c1ccc(F)cc1,-1,-1
CCOC(=O)c1ccc(NC(=O)CN2C(=O)C3C4C=CC(C5CC45)C3C2=O)cc1 (stereo not drawn),1,-3
C[C@H]1CN([C@@H](C)CO)C(=O)Cc2cc(NC(=O)CCCCCC(=O)Nc3ccccc3N)ccc2O[C@H]1CN(C)Cc1ccc(Oc2ccccc2)cc1,140*,16
NC(=O)CSc1nc(-c2ccccc2)nc2sc3c(c12)CCCC3,18,/
C[C@@H]1O[C@@H](O[C@H]2[C@@H]3C=CO[C@@H](O[C@@H]4O[C@H](CO)[C@@H](O)[C@H](O)[C@H]4O)[C@@H]3[C@@]3(CO)O[C@@H]23)[C@H](O)[C@H](OC(=O)/C=C/c2ccc(O)cc2)[C@H]1O,/,88*
NC(=O)CN1C(=O)C(O)(CC(=O)c2cccnc2)c2ccccc21 (stereo not drawn),-7,/
COC(=O)COc1cccc(NC(=O)c2ccc(Cl)c(Cl)c2)c1,108*,2
Cc1cc(C)c(C#N)c(SCc2ccccc2)n1,/,-7
CCCn1c(-c2ccc(S(=O)(=O)N3CCOCC3)cc2)csc1=Nc1ccccc1,/,83*
CCC(=O)OCC(=O)[C@@]1(OC(=O)CC)[C@@H](C)CC2C3CCC4=CC(=O)C=C[C@]4(C)C3(F)[C@@H](O)C[C@@]21C (stereo partly drawn),0,-5
SMILES,NOMO-1 viab,U2OS ROS induce
COc1ccc(NC(=O)Nc2ccc3c(c2)CC(=O)N([C@@H](C)CO)C[C@H](C)[C@@H](CN(C)Cc2ccc(-c4ccccc4)cc2)O3)cc1,13,56
CC1C/C(=C/c2cccn2C)C(=O)/C(=C/c2cccn2C)C1 (stereo not drawn),/,261*
C[C@@H]1CN([C@H](C)CO)C(=O)c2cc(NC(=O)Nc3ccccc3)ccc2O[C@@H]1CN(C)Cc1ccc(C(=O)Nc2ccccc2N)cc1,109*,7
COC(=O)c1ccc(C)c(NC(=O)CN(c2ccc(Cl)c(Cl)c2)S(C)(=O)=O)c1,108*,2
CS(=O)(=O)N(CC(=O)Nc1cccc(C(F)(F)F)c1)Cc1ccccc1,30,-9
Cc1cc(OCC(=O)Nc2ccccc2C(=O)O)cc(C)c1Cl,-9,/
Cc1ccc(NC(=O)CN(c2ccc(Cl)c(C(F)(F)F)c2)S(C)(=O)=O)cc1Cl,55,/
C[C@@H]1CN([C@H](C)CO)C(=O)c2cc(NC(=O)Cc3cn(C)c4ccccc34)ccc2O[C@H]1CN(C)Cc1ccc2c(c1)OCO2,24,16
CCOC(=O)c1ccc(NC(=O)c2ccco2)cc1,8,-13

# Screens: PubChem BioAssay, Broad Institute
